Bioassay records as filed in PubChem.
Rows were chosen to be rich in hits. Some 3.6% of all compounds tested hit in one or more screens of this group.
BoNT A protease – blocks Botulinum neurotoxin A light chain protease; multiplex microsphere protease substrate cleavage, flow cytometry; inhibition, % at 10 µM; 0.17% of 360,000 active; also: plate controls were buffer without enzyme for full effect and enzyme alone for no effect
MazF activator – MazEF (E. coli) toxin RNase activation | AID 504720 | 0.32% of 350,000 active | activation, % at 20 µM | P0AE70 | FAM/BHQ RNA-DNA oligo cleavage fluorescence, 5 h; in the data active = activation above about 50%
Autofluor counter – flagged as autofluorescent in microsphere protease counterscreen | compound autofluorescence counterscreen, microsphere flow cytometry; active compounds read high | fluorescence intensity (test concentration not listed) | 3.1% of 360,000 active; in the data active = fluorescence intensity above about 16000; inconclusive = no clear call, values can overlap the other calls
Anthrax LF prot – anthrax lethal factor protease inhibition | P15917 | multiplex microsphere protease cleavage assay, LF | inhibition, % at 10 µM | 0.12% of 360,000 active; also: plate controls were buffer without enzyme for full effect and enzyme alone for no effect
BoNT-F LC inh – BoNT F light chain protease inhibition; 0.22% of 360,000 active; inhibition, % at 10 µM; Multiplex microsphere protease cleavage assay, flow cytometry; in the data active = inhibition above about 35%, passing the limit was not always enough; inconclusive = no clear call, values can overlap the other calls; also: plate controls were buffer without enzyme for full effect and enzyme alone for no effect
* marks the source's active call; other numbers are inactive results. Rule as the data show it, unless noted: active = inhibition above about 30%; inconclusive = no clear call, values can overlap the other calls; inactive = below that.

`Oc1ccc(N=Cc2ccc(-c3cccs3)s2)cc1` gave BoNT A protease 1, MazF activator 12, Autofluor counter 16163*, Anthrax LF prot -1 and BoNT-F LC inh -2.
`COc1ccc(C2/C(=C(\O)c3cccc(OC)c3)C(=O)C(=O)N2c2ccccn2)cc1` (stereo not given) gave BoNT A protease inconclusive, MazF activator -3, Autofluor counter 23419*, Anthrax LF prot -2 and BoNT-F LC inh -6.
`CCNC(=O)N(C)[C@H]1C[C@H]2c3[nH]c4ccccc4c3CCN2C[C@H]1[C@H](C)O` gave BoNT A protease 1, Autofluor counter 5598, Anthrax LF prot 0 and BoNT-F LC inh -3.
Screening CCOC(=O)N1CCN(CC(=O)N2c3ccccc3CC2C)CC1 (stereo not given) returned BoNT A protease -3, MazF activator 12, Autofluor counter 25433*, Anthrax LF prot 0 and BoNT-F LC inh -3.
`COc1ccccc1-c1nc(C#N)c(N2CCN(c3cccc(Cl)c3)CC2)o1` gave BoNT A protease -5, MazF activator 3, Autofluor counter 25154*, Anthrax LF prot -6 and BoNT-F LC inh -7.
For CCOCCCn1c(=S)[nH]c2cc(C(=O)N3CCC(C(N)=O)CC3)ccc2c1=O the results were BoNT A protease 2, MazF activator 0, Autofluor counter inconclusive, Anthrax LF prot -8 and BoNT-F LC inh 2.
CC(C)(C)n1nnnc1C(c1ccccc1)N1CCN(c2ncc(C(F)(F)F)cc2Cl)CC1 (stereo not given) was read as BoNT A protease -1, Autofluor counter 4229, Anthrax LF prot -8 and BoNT-F LC inh -4.
`Cc1ccccc1NC(=O)c1cccc(S(C)(=O)=O)c1` gave BoNT A protease -1, MazF activator 9, Autofluor counter 4707, Anthrax LF prot -2 and BoNT-F LC inh 3.
Screening CCO/C=C1/C(=O)N(C(C)=O)c2ccccc21 returned BoNT A protease inconclusive, MazF activator -2, Autofluor counter 22792*, Anthrax LF prot -1 and BoNT-F LC inh -3.
Screening Cc1ccc(-c2ccc(CCC(=O)O)n2-c2cccc(O)c2)cc1 returned BoNT A protease 0, MazF activator 0, Autofluor counter 19713*, Anthrax LF prot -1 and BoNT-F LC inh -1.
For Cc1cc(NS(=O)(=O)c2ccc(NC(=O)C(C)Oc3ccccc3Cl)cc2)no1 (stereo not given) the results were BoNT A protease inconclusive, MazF activator -7, Autofluor counter 4494, Anthrax LF prot inconclusive and BoNT-F LC inh inconclusive.
CC(C)NC(=O)c1cc(-n2cnnc2)ccc1Cl was read as BoNT A protease 2, MazF activator 1, Autofluor counter 20045*, Anthrax LF prot 1 and BoNT-F LC inh 6.
Cc1cc(C(=O)Nc2sc3c(c2C#N)CCC(C)C3)cs1 (stereo not given) was read as BoNT A protease -2, MazF activator -10, Autofluor counter 17096*, Anthrax LF prot -2 and BoNT-F LC inh -2.
Screening CC(C)c1ccccc1OCC(=O)Nc1nnc(C2CC2)s1 returned MazF activator 12.
Cc1cnc(NC(=O)C(C)N2C(=O)C3CC=CCC3C2=O)s1 (stereo not given) was read as BoNT A protease -3, MazF activator 6, Autofluor counter 17257*, Anthrax LF prot -2 and BoNT-F LC inh -4.
For CCOC(=O)c1ccc(NC(=O)N(CC)CC)cc1 the results were BoNT A protease inconclusive, MazF activator -5, Autofluor counter 20244*, Anthrax LF prot 1 and BoNT-F LC inh -1.
CC(C)C(C(=O)O)N1C(=O)C2C3CCC(C3)C2C1=O (stereo not given) was read as BoNT A protease 0, MazF activator 3, Autofluor counter 2907, Anthrax LF prot 6 and BoNT-F LC inh 3.
For CCOC(=O)c1ccc(N2C(=O)CC(Sc3ncccn3)C2=O)cc1 (stereo not given) the results were BoNT A protease 1, MazF activator 9, Autofluor counter 3427, Anthrax LF prot -4 and BoNT-F LC inh inconclusive.
Screening COc1ccc(N(C(=O)c2snc(C(N)=O)c2N)C(C(=O)NC2CCCCC2)c2ccc(F)cc2)c(OC)c1 (stereo not given) returned BoNT A protease 3, MazF activator -3, Autofluor counter 3567, Anthrax LF prot -2 and BoNT-F LC inh 4.
For COc1ccc(S(=O)(=O)N(CC(=O)NCC2CCCO2)Cc2ccccc2)cc1 (stereo not given) the results were BoNT A protease 0, MazF activator 7, Autofluor counter 5916, Anthrax LF prot 0 and BoNT-F LC inh -2.
Screening O=c1c([N+](=O)[O-])cn(Cc2ccccc2)c(=O)n1Cc1ccccc1 returned BoNT A protease 0, MazF activator -1, Autofluor counter 3418, Anthrax LF prot 4 and BoNT-F LC inh -4.
